Laboratory results from PubChem BioAssay (EPA / NIEHS).
Values joined by “and” are separate entries in the source; they are usually repeats but may differ in a detail not shown here. Identical values can stand only once. Records with an inconclusive call do not appear. A structure can be active in one record and inactive in another. Active and inactive are the calls of the source. The calls were made as follows, unless noted: active = hit-call score of the fitted dose curve at least 0.9, where 1 is the maximum; inconclusive = response in the unintended direction; inactive = score below 0.9.

Key:
[1] = BSK_4H_Eotaxin3: BioMAP Diversity Plus: 4H Assay for Eotaxin 3 Biomarker Activity (AID 2283000; active = hit-call score of the fitted dose curve at least 0.9, where 1 is the maximum; inactive = score below 0.9;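 as to outcome: CCL26 protein level quantified by ELISA in parallel with SRB cytotoxicity check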); details: primary human endothelial cells (HUVEC); actives raise or lower the signal
Outline: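 Readout is Eotaxin-3 (CCL26) level by ELISA in primary human umbilical vein endothelial cells harvested 24 h after chemical exposure; activity fitted in both directions against DMSO control.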

[2] = molecular target: human Peroxisome Proliferator-activated Receptor alpha (PPARa), PPARA (gene 5465) (UniProt Q07869); assay: ATG_PPARa_TRANS: Attagene TRANS-FACTORIAL HepG2 Assay for human Peroxisome Proliferator-activated Receptor alpha (PPARa) (AID 2283001);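 as to AC50: potency for gain of reporter signal over DMSO so agonist or activator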
human Peroxisome Proliferator-activated Receptor alpha (PPARa), PPARA (gene 5465), sequence (Q07869 whole entry, looked up, the tested form may be a part): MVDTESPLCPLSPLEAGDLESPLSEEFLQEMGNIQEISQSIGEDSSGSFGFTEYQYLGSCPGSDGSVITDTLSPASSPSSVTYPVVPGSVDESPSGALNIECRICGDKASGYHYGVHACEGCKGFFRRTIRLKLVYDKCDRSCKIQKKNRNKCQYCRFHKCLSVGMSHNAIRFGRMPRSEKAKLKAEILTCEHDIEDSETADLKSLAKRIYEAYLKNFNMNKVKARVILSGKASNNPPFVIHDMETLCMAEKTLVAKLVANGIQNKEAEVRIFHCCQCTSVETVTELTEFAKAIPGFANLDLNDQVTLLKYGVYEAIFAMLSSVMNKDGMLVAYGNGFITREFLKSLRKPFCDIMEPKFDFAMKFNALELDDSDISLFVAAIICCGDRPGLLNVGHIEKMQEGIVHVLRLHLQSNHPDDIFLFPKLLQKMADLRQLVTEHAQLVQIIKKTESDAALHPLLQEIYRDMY
Outline: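 Gain-of-signal endpoint: reporter mRNA induction relative to DMSO, detected by fluorescent RT-PCR and capillary electrophoresis. HepG2 cells transiently carried GAL4-UAS-driven reporter units plus NR-Gal4 fusion; exposure lasted 24 h.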

[3] = read-out: Intercellular Adhesion Molecule 1 (ICAM1), ICAM1 (gene 3383); assay: BSK_3C_ICAM1: BioMAP Diversity Plus: 3C Assay for Intercellular Adhesion Molecule 1 (ICAM1) Biomarker Activity (AID 2283003; active = hit-call score of the fitted dose curve at least 0.9, where 1 is the maximum; inactive = score below 0.9); details: primary human endothelial cells (HUVEC); actives raise or lower the signal
Outline: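 ICAM-1 levels measured by ELISA after HUVEC cultures in the 3C system had been dosed for 24 h. Gain or loss of signal relative to DMSO was fitted in both directions.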

[4] = molecular target: Retinoic acid receptor alpha (Homo sapiens) (UniProt P10276); assay: ATG_RARa_TRANS: Attagene TRANS-FACTORIAL HepG2 Assay for human Retinoic Acid Receptor alpha (RARa) (AID 2283005)
Retinoic acid receptor alpha (Homo sapiens), sequence (P10276 whole entry, looked up, the tested form may be a part): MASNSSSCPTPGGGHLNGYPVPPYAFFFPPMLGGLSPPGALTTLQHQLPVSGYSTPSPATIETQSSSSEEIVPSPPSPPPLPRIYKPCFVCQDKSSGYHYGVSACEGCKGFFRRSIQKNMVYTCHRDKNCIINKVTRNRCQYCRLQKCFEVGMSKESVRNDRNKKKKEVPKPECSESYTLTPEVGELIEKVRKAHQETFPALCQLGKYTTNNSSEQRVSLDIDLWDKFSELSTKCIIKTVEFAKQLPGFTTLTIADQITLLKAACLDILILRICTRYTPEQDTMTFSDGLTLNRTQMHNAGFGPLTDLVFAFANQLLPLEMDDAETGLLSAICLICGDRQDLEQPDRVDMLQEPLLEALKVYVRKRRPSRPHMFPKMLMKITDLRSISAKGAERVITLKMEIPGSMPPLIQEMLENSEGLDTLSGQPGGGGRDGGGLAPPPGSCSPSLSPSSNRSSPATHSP
Outline: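 HepG2 cells transiently transfected with multiple reporter units expressing chimeric RARα-GAL4 fusion, with GAL4-UAS-driven reporters. After 24 h compound exposure, reporter mRNA induction quantified by RT-PCR and capillary electrophoresis with fluorescent labeling; gain-of-signal fitted relative to DMSO control.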

[5] = BSK_3C_Proliferation: Cell Proliferation Assessment in the BioMAP Diversity Plus: 3C Assay (AID 2283006; active = hit-call score of the fitted dose curve at least 0.9, where 1 is the maximum; inactive = score below 0.9;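 as to AC50: potency may reflect either rise or fall in cell number versus DMSO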); details: primary human endothelial cells (HUVEC)
Outline: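 Read-out is total protein by SRB absorbance at 560 nm, taken as a proxy for relative cell number. Primary human umbilical vein endothelium cultured below confluence was dosed for 48 h, TCA-fixed and SRB-stained; curves were fitted bidirectionally versus DMSO.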

[6] = molecular target: Peroxisome proliferator-activated receptor gamma (Homo sapiens) (UniProt P37231); assay: ATG_PPARg_TRANS: Attagene TRANS-FACTORIAL HepG2 Assay for human Peroxisome Proliferator-activated Receptor-gamma (PPARg) (AID 2283007)
Peroxisome proliferator-activated receptor gamma (Homo sapiens), sequence (P37231 whole entry, looked up, the tested form may be a part): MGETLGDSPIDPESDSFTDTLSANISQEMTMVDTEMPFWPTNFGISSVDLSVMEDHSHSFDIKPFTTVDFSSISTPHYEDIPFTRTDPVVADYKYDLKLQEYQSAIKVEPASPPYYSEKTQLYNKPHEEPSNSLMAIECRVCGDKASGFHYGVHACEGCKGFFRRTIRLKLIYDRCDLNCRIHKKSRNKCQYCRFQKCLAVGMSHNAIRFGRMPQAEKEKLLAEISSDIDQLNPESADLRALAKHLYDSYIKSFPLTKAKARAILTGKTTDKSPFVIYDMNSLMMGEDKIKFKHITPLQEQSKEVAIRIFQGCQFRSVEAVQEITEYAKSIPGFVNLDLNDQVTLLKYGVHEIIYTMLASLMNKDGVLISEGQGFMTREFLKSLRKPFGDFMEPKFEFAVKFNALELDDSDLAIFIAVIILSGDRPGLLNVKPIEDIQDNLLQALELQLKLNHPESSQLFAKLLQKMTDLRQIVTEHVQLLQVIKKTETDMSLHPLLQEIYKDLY
Outline: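 Liver-derived HepG2 cells expressing an exogenous NR-Gal4 chimera alongside GAL4-UAS reporter genes; 24 h exposure. Fluorescence of reporter RT-PCR products, separated by capillary electrophoresis, gives mRNA induction relative to DMSO.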

[7] = molecular target: Nuclear receptor subfamily 1 group I member 2 (Homo sapiens) (UniProt O75469); assay: ATG_PXR_TRANS: Attagene TRANS-FACTORIAL HepG2 Assay for human Pregnane X Receptor (PXR) (AID 2283008)
Nuclear receptor subfamily 1 group I member 2 (Homo sapiens), sequence (O75469 whole entry, looked up, the tested form may be a part): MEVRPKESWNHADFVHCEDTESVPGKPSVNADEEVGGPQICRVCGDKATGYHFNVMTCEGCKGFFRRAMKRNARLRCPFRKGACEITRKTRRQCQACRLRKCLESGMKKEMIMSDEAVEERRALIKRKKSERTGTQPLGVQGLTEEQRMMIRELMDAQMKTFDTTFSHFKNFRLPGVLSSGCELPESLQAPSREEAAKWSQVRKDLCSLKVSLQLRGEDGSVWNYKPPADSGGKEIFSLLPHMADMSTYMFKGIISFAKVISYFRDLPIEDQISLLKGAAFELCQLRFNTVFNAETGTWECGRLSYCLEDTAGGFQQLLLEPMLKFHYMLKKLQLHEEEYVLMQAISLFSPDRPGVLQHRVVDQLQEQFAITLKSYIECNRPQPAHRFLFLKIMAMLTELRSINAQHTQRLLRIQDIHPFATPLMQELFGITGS
Outline: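 HepG2 cells transiently transfected with GAL4-UAS reporter units and PXR-Gal4 chimera, exposed 24 h. Reporter mRNA quantified by RT-PCR, fluorescent labelling, HpaI digestion and capillary electrophoresis; gain of signal vs DMSO.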

[8] = molecular target: human Retinoic Acid Receptor gamma (RARg), RARG (gene 5916) (UniProt P13631); assay: ATG_RARg_TRANS: Attagene TRANS-FACTORIAL HepG2 Assay for human Retinoic Acid Receptor gamma (RARg) (AID 2283009)
human Retinoic Acid Receptor gamma (RARg), RARG (gene 5916), sequence (P13631 whole entry, looked up): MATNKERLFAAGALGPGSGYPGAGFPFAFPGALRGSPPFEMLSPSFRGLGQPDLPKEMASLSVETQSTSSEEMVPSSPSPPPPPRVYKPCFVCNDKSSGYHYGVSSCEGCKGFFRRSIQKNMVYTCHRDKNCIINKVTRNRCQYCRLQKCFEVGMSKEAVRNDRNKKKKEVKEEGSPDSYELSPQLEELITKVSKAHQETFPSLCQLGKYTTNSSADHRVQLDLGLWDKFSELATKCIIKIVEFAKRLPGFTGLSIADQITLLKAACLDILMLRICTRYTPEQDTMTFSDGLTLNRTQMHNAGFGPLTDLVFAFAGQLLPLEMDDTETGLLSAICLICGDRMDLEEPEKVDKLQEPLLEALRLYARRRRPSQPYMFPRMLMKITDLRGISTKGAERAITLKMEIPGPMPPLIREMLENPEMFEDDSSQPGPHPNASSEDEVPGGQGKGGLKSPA
Outline: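 Transient transfection of HepG2 with multi-reporter constructs, then 24 h chemical treatment. Total RNA isolated, reverse-transcribed, PCR-amplified, fluorescently labelled and resolved by capillary electrophoresis; activity scored as mRNA induction versus DMSO.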

[9] = molecular target: human Peroxisome Proliferator-activated Receptor delta (PPARd), PPARD (gene 5467) (UniProt Q03181); assay: ATG_PPARd_TRANS: Attagene TRANS-FACTORIAL HepG2 Assay for human Peroxisome Proliferator-activated Receptor delta (PPARd) (AID 2283002)
human Peroxisome Proliferator-activated Receptor delta (PPARd), PPARD (gene 5467), sequence (Q03181 whole entry, looked up, the tested form may be a part): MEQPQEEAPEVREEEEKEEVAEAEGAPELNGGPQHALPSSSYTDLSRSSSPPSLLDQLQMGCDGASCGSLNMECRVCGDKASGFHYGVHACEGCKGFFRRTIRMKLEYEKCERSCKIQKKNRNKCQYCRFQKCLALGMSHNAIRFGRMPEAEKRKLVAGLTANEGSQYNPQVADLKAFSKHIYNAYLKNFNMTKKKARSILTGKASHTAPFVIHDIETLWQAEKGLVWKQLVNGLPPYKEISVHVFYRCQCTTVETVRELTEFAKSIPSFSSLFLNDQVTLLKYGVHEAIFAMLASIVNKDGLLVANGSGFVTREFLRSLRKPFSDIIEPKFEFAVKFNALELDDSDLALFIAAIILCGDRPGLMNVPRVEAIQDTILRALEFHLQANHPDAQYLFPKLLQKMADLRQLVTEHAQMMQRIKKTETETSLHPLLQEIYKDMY
Outline: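 Measured quantity: GAL4-UAS reporter transcript induction in HepG2 after 24 h chemical dosing, with NR-Gal4 chimeras supplied by transient transfection. Detection by RT-PCR and capillary electrophoresis; upward fit against DMSO.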

[10] = molecular target: human Retinoic Acid Receptor beta (RARb), RARB (gene 5915) (UniProt P10826); assay: ATG_RARb_TRANS: Attagene TRANS-FACTORIAL HepG2 Assay for human Retinoic Acid Receptor beta (AID 2283004)
human Retinoic Acid Receptor beta (RARb), RARB (gene 5915), sequence (P10826 whole entry, looked up, the tested form may be a part): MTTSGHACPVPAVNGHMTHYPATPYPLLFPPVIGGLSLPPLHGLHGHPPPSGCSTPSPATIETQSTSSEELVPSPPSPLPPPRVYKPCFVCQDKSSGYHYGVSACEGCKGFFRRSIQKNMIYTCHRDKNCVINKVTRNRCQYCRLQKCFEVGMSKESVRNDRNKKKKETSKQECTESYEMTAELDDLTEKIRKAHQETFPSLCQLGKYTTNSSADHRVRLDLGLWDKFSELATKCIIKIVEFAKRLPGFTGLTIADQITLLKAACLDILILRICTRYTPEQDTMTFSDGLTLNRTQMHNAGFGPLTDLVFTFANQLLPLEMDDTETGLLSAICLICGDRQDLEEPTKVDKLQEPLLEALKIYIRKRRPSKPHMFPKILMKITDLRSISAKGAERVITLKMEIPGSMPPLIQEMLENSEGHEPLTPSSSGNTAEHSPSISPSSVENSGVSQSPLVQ
Outline: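 Readout is reporter mRNA induction: RNA reverse-transcribed, PCR-amplified, FAM-labelled, HpaI-cut and resolved by capillary electrophoresis. Transiently transfected HepG2 cells carrying exogenous NR–Gal4 chimeras were dosed for 24 h; activity fitted upward relative to DMSO.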

CCCCCCOC(=O)CCCCC(=O)OCCCCCC
outcome [1]: inactive | outcome [2]: inactive | outcome [3]: inactive | outcome [4]: inactive | outcome [5]: inactive | outcome [6]: inactive | outcome [7]: inactive | outcome [8]: inactive

CCCCCCC=O
outcome [1]: inactive | outcome [2]: inactive | outcome [9]: inactive | outcome [3]: inactive | outcome [5]: inactive | AC50 [6]: 100 µM (active) | outcome [7]: inactive | outcome [8]: inactive

CC/C=C\C/C=C\C/C=C\CCCCCCCC(=O)OC
AC50 [1]: 27.7 µM (active) | AC50 [2]: 30.4 µM (active) | AC50 [9]: 68 µM (active) | AC50 [3]: 29.7 µM (active) | AC50 [5]: 7.69 µM (active) | AC50 [6]: 14.8 µM (active)

CC(Cl)COP(=O)(OCC(C)Cl)OCC(C)Cl (centres undefined)
outcome [1]: inactive | outcome [2]: inactive | outcome [3]: inactive | outcome [4]: inactive | outcome [5]: inactive | outcome [6]: inactive | outcome [8]: inactive

CCN1CN(CC)CN(CC)C1
outcome [1]: inactive | outcome [2]: inactive | outcome [3]: inactive | outcome [5]: inactive | outcome [6]: inactive | outcome [7]: inactive

CC(C)CCCCCOC(=O)CS
outcome [1]: inactive | outcome [2]: inactive | outcome [3]: inactive | outcome [5]: inactive | AC50 [6]: 19.5 µM (active) | outcome [7]: inactive

c1ccc(Nc2cccc3ccccc23)cc1
AC50 [1]: 32.8 µM (active) and 18 µM (active) | AC50 [2]: 9.04 µM (active) | AC50 [3]: 32.6 µM (active) | outcome [3]: inactive | AC50 [5]: 27 µM (active) and 30.4 µM (active) | AC50 [6]: 18.3 µM (active) | AC50 [7]: 12.6 µM (active)

C=CC(=O)NCOCCCC
outcome [1]: inactive | outcome [2]: inactive | outcome [9]: inactive | outcome [3]: inactive | outcome [5]: inactive | AC50 [6]: 34.2 µM (active) | outcome [7]: inactive

CC1=NN(c2ccc(S(=O)(=O)O)cc2)C(=O)C1N=Nc1ccccc1 (centres undefined)
outcome [2]: inactive | outcome [9]: inactive | outcome [10]: inactive | outcome [4]: inactive | outcome [6]: inactive | outcome [8]: inactive

Clc1cccnc1
outcome [2]: inactive | outcome [9]: inactive | outcome [10]: inactive | outcome [4]: inactive | outcome [8]: inactive

CCNc1nc(NC(C)(C)C)nc(OC)n1
outcome [1]: inactive | outcome [9]: inactive | outcome [3]: inactive | outcome [4]: inactive | outcome [5]: inactive | outcome [6]: inactive | AC50 [7]: 3.89 µM (active) | outcome [8]: inactive

NC(=O)Nc1ccccc1
outcome [2]: inactive

O=C1CCCCCCCCCCCN1
outcome [1]: inactive | outcome [9]: inactive | outcome [3]: inactive | outcome [5]: inactive | AC50 [7]: 5.31 µM (active) | outcome [8]: inactive

CC(=O)OC1CCCCC1C(C)(C)C (centres undefined)
outcome [2]: inactive | outcome [9]: inactive | outcome [10]: inactive | outcome [4]: inactive | outcome [6]: inactive | outcome [7]: inactive | outcome [8]: inactive

C[N+](C)(C)CCCNS(=O)(=O)C(F)(F)C(F)(F)C(F)(F)C(F)(F)C(F)(F)C(F)(F)C(F)(F)C(F)(F)F
AC50 [1]: 39 µM (active) and 45.1 µM (active) | outcome [2]: inactive | outcome [3]: inactive | AC50 [5]: 43.4 µM (active) and 42.7 µM (active) | outcome [6]: inactive | outcome [7]: inactive | outcome [8]: inactive

Cc1c(O)cccc1O
outcome [1]: inactive | outcome [3]: inactive | outcome [5]: inactive | outcome [6]: inactive | outcome [7]: inactive

O=C(O)c1ccc2c(c1)C(=O)OC2=O
outcome [2]: inactive

CC=C(C)C=CC=C(C)C
AC50 [1]: 20 µM (active) | outcome [3]: inactive | AC50 [5]: 22.1 µM (active) | AC50 [6]: 27.8 µM (active) | AC50 [7]: 6.05 µM (active) | outcome [8]: inactive

CCC(C)C(=O)OC (centres undefined)
outcome [2]: inactive | outcome [9]: inactive | outcome [10]: inactive | outcome [4]: inactive | outcome [6]: inactive

CC(=O)OCCc1ccccc1
outcome [2]: inactive | outcome [9]: inactive

COC(OC)(C(=O)c1ccccc1)c1ccccc1
outcome [1]: inactive | outcome [9]: inactive | outcome [3]: inactive | outcome [5]: inactive | outcome [6]: inactive | AC50 [7]: 0.52 µM (active) | outcome [8]: inactive

O=C(O)CCC(=O)O
outcome [2]: inactive

CC=C(C)C(C)=O
AC50 [1]: 20 µM (active) | outcome [2]: inactive | outcome [3]: inactive | outcome [5]: inactive | AC50 [7]: 12 µM (active) | outcome [8]: inactive

Oc1ccccc1Cc1ccccc1O
outcome [1]: inactive | outcome [2]: inactive | outcome [3]: inactive | AC50 [5]: 7.87 µM (active) and 20 µM (active) | AC50 [6]: 61.1 µM (active) | outcome [8]: inactive

Cc1ccccc1CCO
outcome [2]: inactive

O=C(Cl)c1c(Cl)c(Cl)c(C(=O)Cl)c(Cl)c1Cl
outcome [1]: inactive | outcome [2]: inactive | outcome [3]: inactive | outcome [5]: inactive | outcome [6]: inactive | outcome [8]: inactive

O=C(O)C(F)(F)C(F)(F)C(F)(F)C(F)(F)C(=O)O
outcome [1]: inactive | outcome [3]: inactive | outcome [5]: inactive | outcome [6]: inactive | outcome [8]: inactive

Nc1ccc(C(=O)O)cc1
outcome [1]: inactive | outcome [3]: inactive | outcome [4]: inactive | outcome [5]: inactive | outcome [8]: inactive

COc1ccc(C(=O)/C(Br)=C\C(=O)O)cc1
AC50 [1]: 8.38 µM (active) and 20 µM (active) | outcome [2]: inactive | AC50 [3]: 32.2 µM (active) and 33.3 µM (active) | AC50 [5]: 6.82 µM (active) and 20 µM (active) | AC50 [7]: 6.78 µM (active) | outcome [8]: inactive

C1CNCCN1
outcome [1]: inactive | outcome [3]: inactive | outcome [5]: inactive | outcome [7]: inactive | outcome [8]: inactive

C=CC(=O)NC(C)(C)C
outcome [1]: inactive | outcome [2]: inactive | outcome [3]: inactive | outcome [5]: inactive | outcome [7]: inactive

CC(C)C(=O)OCCc1ccccc1
outcome [1]: inactive | outcome [9]: inactive | outcome [3]: inactive | outcome [10]: inactive | outcome [5]: inactive | outcome [7]: inactive | outcome [8]: inactive

CCCCC1C(=O)N(c2ccccc2)N(c2ccccc2)C1=O
outcome [1]: inactive | outcome [3]: inactive | outcome [5]: inactive | AC50 [6]: 22.6 µM (active) | AC50 [7]: 1.01 µM (active) | outcome [8]: inactive

CCc1cccc(C)c1N(C(=O)CS(=O)(=O)O)C(C)COC (centres undefined)
outcome [1]: inactive | outcome [9]: inactive | outcome [3]: inactive | outcome [4]: inactive | outcome [5]: inactive | outcome [6]: inactive | AC50 [7]: 27.6 µM (active) | outcome [8]: inactive

CC1=CC=C(C(C)C)CC1
outcome [1]: inactive | outcome [3]: inactive | outcome [5]: inactive | outcome [6]: inactive | outcome [7]: inactive

CCCCCCCCC(CO)CCCCCC (centres undefined)
AC50 [1]: 5.35 µM (active) | outcome [3]: inactive | outcome [5]: inactive | outcome [6]: inactive | outcome [7]: inactive | outcome [8]: inactive
